Data from PubChem BioAssay (NCATS).
Results filed as inconclusive are left out. Activity calls are given as the source filed them. Unless noted, the call rests on the fitted dose curve; in most records, active means well fitted curve in the direction sought with a large enough effect; inconclusive means small, poorly fitted or top-dose-only effect, or another doubt; inactive means no such curve, though single readings can be large; an effect the other way counts as inactive or inconclusive.

Key:
[1] = AP1 Signaling Pathway (AID 357; active means well fitted curve in either direction with a large enough effect, not every such curve was filed as active;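 further: ME-180 reporter cells stimulated with EGF at its EC50 level; on the % scale 0 is the no-effect control and ±100 the full control effect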); conditions: ME-180 AP-1-bla reporter, EGF-induced, beta-lactamase ratio, 5 h; at 7.69 µM (top of the series) unless noted
Outline: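 Beta-lactamase reporter under AP-1 response element, ME-180 background. Stimulus: EC50 EGF. Compound exposure 5 h, 37 °C. Detection: CCF4, 2.5 h RT, 460/530 nm. Values: AC50 from titration.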

[2] = NFAT Signaling Pathway (AID 444; active means well fitted curve in either direction with a large enough effect, not every such curve was filed as active;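 further: carbachol stimulus at about its EC50 of 1 µM final; on the % scale 0 is the no-effect control and ±100 the full control effect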); conditions: Jurkat NFAT-bla M1, carbachol, beta-lactamase ratio, 5 h; at 7.69 µM (top of the series) unless noted
Outline: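 Jurkat cells carrying an NFAT-driven β-lactamase reporter and co-transfected muscarinic M1 receptor were treated with compound plus carbachol (1 uM final, an EC50 level) for 5 h at 37 °C. CCF4 loading followed for 1 h at RT; 460/530 nm ratio gave %activity.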

[3] = Stat Signaling Pathway (AID 446; active means well fitted curve in either direction with a large enough effect, not every such curve was filed as active;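 further: ME-180 cervical cancer cells given 40 pM IL-6 alongside compound; SIE-controlled beta-lactamase reporter measured as 460/530 nm FRET emission ratio; on the % scale 0 is the no-effect control and ±100 the full control effect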); conditions: ME-180 SIE beta-lactamase reporter, IL-6 stimulated, 5 h; at 7.69 µM (top of the series) unless noted
Outline: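 Screening format detects activators and inhibitors alike: ME-180 SIE-bla cells stimulated at 40 pM IL-6 for 5 hrs with compound, then dual-emission beta-lactamase read at 405 nm excitation.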

[4] = molecular target: Glucocorticoid receptor (Homo sapiens) (UniProt P04150); assay: GR-GFP Redistribution (AID 450;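 active means compounds whose dose series gives a full or clear partial fitted curve of increased nuclear translocation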; further: potency means the concentration at half of the fitted maximal effect); conditions: U2OS GR-GFP nuclear translocation, laser cytometry, 2 h
[5] = molecular target: Glucocorticoid receptor (Homo sapiens) (UniProt P04150); assay: GR-EFC Redistribution (AID 451; calls by dose curve; further: potency means the concentration at half of the fitted maximal effect); conditions: CHO-K1 GR-EFC translocation, beta-gal luminescence, 2 h
Outline: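 CHO-K1 cells stably expressing nuclear-localized β-gal enzyme acceptor and GR fused C-terminally to the enzyme donor fragment; ligand-driven nuclear translocation restores β-gal by complementation. Compounds titrated up to 46 uM final, 2 h at 37 °C; luminescence read.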

[6] = molecular target: Mitogen-activated protein kinase 10 (Mus musculus) (UniProt Q61831); assay: JNK3 AlphaScreen Assay (AID 530; active means well fitted curve in either direction with a large enough effect, not every such curve was filed as active;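 further: kinase came from lysate of stimulated human HepG2 cells; signal reports phosphorylation of biotinylated GST-cJun 1-79 at Ser73 with 10 µM ATP; on the % scale 0 is the no-effect control and ±100 the full control effect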)
Outline: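 Inhibitors reduce antibody binding to phosphorylated biotin-cJun, lowering AlphaScreen luminescence. Lysates from HepG2 cells pre-activated by IL-1beta plus TNF-alpha supplied JNK3; compounds were titrated.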

[7] = molecular target: 3',5'-cyclic-AMP phosphodiesterase 4B (Homo sapiens) (UniProt Q07343); assay: qHTS Assay for Inhibitors of PDE-IV (AID 607; active means well fitted activation curve with a large enough effect in the main read-out, with a control signal flat, not every such curve was filed as active; further: % of control where 0% means no effect)
Outline: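 The readout is membrane depolarisation from a cAMP-sensing CNG channel, detected with a potential dye at ex 535/em 590. Cells were HEK293-derived (endogenous PDE-IV) at 1000 cells/well, titrated up to 22.9 uM final.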

[8] = qHTS Assay for Lipid Storage Modulators (AID 1519; calls by dose curve); conditions: Drosophila S3 cells, BODIPY lipid droplet/cell ratio, laser cytometry, cells loaded with oleic acid; for activity change, negative = inhibition: at 57.5 µM (top of the series)
Outline: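 Cells seeded at 5,000 per well were treated with compounds over a concentration series and loaded with oleic acid (400 uM, as added). Lipid droplet fluorescence (488 nm excitation, 500-530 nm channel) was read by laser-scanning cytometry and normalized to 20 uM Triacsin C.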

[9] = molecular target: Dual specificity protein kinase CLK4 (Homo sapiens) (UniProt Q9HAZ1); assay: qHTS Assay for Inhibitors of CDC-like Kinase 4 (Kinase-Glo Assay) (AID 1770); further: nearly all actives have a fitted effect of over 65% in size; further: potency means the concentration at half of the fitted maximal effect
Outline: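 Clk4 25 nM, RS peptide 100 uM, ATP 1 uM, pH 7.5 Tris, 10 mM MgCl2, 2.5 mM DTT; 4.5 h RT; ATP depletion read by Kinase-Glo luminescence.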

[10] = molecular target: Dual specificity protein kinase CLK4 (Homo sapiens) (UniProt Q9HAZ1); assay: qHTS Assay for Inhibitors of CDC-like Kinase 4 (ADP-Glo Assay) (AID 1771); further: nearly all actives have a fitted effect of over 70% in size; further: potency means the concentration at half of the fitted maximal effect
Outline: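 25 nM Clk4 with 100 uM RS repeat peptide and 1 uM ATP (final) in buffer with 2 mM MgCl2, 0.5 mM EGTA, 2.5 mM DTT, 0.01% Triton X-100; 1 h at room temperature; ADP-Glo luminescence for ADP formed.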

[11] = molecular target: Dual specificity protein kinase CLK4 (Homo sapiens) (UniProt Q9HAZ1); assay: qHTS Assay for Inhibitors of CDC-like Kinase 4 (ADP-FP Assay) (AID 1795); further: nearly all actives have a fitted effect of over 60% in size; further: potency means the concentration at half of the fitted maximal effect
Outline: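 Kinase activity was followed as ADP output, converted from fluorescence polarization with a calibration curve. Reactions ran one hour at low ATP (1 uM) with RS peptide substrate.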

[12] = molecular target: Ubiquitin carboxyl-terminal hydrolase 1 (Homo sapiens) (UniProt O94782); assay: Inhibitors of USP1/UAF1: Pilot qHTS (AID 504865);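 further: rhodamine fluorescence freed from ubiquitin-rhodamine substrate followed over time; top concentration of the series differs between compounds; on the % scale 0 is the no-effect control and ±100 the full control effect; nearly all actives have a fitted effect of over 35% in size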
Outline: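 Enzyme-free wells gave the negative control, while test wells held 1nM USP1/UAF1 preincubated with compound for 15 min at room temperature. Ub-Rho at 150nM final started the reaction, and fluorescence at 480/540 nm was recorded kinetically.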

[13] = molecular target: Lysosomal acid glucosylceramidase (Homo sapiens) (UniProt P04062); assay: Glucocerebrosidase-p2 (AID 348; in the data active means potency below about 10 µM; further: potency means the concentration at half of the fitted maximal effect); conditions: purified GBA, blue fluorogenic substrate, 40 min
Outline: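 Compounds titrated from 0.6 nM upwards against 0.2 nM enzyme in pH 5.9 citric acid/KH2PO4, taurocholate, tween-20; blue fluorogenic substrate 80 uM, 40 min room temperature, stopped and read Ex 365/Em 440 for AC50.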

[14] = molecular target: Cytochrome P450 1A2 (Homo sapiens) (UniProt P05177); assay: p450-cyp1a2 (AID 410; calls by dose curve; further: potency means the concentration at half of the fitted maximal effect)
Outline: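 20nM CYP1A2 with 100uM Luciferin-ME (at Km) in 100mM KPO4; compound preincubated 10 min, NADPH regeneration added, 60 min at room temperature. Luciferin quantified by luminescence after detection reagent; normalized to 57 uM furafylline.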

[15] = molecular target: Cytochrome P450 3A4 (Homo sapiens) (UniProt P08684); assay: qHTS Assay for Activators of Cytochrome P450 3A4 (AID 885); further: nearly all actives have a fitted effect of over 65% in size
Outline: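 Steps: enzyme/substrate mix dispensed; compound added, 10 min RT; NADPH regeneration solution added, 60 min RT; luciferin detection buffer stops reaction; 20 min later luminescence measured.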

[16] = molecular target: Cytochrome P450 3A4 (Homo sapiens) (UniProt P08684); assay: qHTS Assay for Inhibitors and Substrates of Cytochrome P450 3A4 (AID 884); further: nearly all actives have a fitted effect of over 50% in size; further: potency means the concentration at half of the fitted maximal effect
Outline: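 20 nM human CYP3A4 with 25 uM Luciferin-PPXE (at KM) in 200 mM KPO4, preincubated 10 min with compound; NADPH regeneration started a 60 min RT reaction. Luciferin detected by luminescence, normalized to 57 uM ketoconazole as full inhibition.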

[17] = measured here: cell count channel max response
[18] = measured here: lipid channel max response

Ubiquitin carboxyl-terminal hydrolase 1 (Homo sapiens), sequence (O94782 whole entry, looked up): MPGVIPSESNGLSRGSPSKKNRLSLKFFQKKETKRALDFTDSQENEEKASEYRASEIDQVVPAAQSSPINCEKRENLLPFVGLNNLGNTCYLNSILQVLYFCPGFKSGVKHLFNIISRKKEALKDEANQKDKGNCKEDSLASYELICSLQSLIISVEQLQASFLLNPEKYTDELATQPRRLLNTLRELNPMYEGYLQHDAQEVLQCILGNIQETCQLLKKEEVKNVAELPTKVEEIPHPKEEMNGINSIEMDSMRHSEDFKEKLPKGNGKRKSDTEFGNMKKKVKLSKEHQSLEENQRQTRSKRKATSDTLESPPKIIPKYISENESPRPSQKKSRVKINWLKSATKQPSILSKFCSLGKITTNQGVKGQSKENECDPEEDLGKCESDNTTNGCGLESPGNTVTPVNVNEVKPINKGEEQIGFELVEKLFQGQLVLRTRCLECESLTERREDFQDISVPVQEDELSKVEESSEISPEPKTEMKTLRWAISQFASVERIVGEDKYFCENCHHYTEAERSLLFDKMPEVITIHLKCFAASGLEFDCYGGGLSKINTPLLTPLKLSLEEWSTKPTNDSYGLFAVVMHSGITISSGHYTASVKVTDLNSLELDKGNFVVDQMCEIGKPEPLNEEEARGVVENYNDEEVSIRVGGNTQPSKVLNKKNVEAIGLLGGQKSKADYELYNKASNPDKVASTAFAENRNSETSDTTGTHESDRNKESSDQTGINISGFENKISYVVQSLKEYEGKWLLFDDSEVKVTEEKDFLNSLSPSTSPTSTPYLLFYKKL
Glucocorticoid receptor (Homo sapiens), sequence (P04150 whole entry, looked up, the tested form may be a part): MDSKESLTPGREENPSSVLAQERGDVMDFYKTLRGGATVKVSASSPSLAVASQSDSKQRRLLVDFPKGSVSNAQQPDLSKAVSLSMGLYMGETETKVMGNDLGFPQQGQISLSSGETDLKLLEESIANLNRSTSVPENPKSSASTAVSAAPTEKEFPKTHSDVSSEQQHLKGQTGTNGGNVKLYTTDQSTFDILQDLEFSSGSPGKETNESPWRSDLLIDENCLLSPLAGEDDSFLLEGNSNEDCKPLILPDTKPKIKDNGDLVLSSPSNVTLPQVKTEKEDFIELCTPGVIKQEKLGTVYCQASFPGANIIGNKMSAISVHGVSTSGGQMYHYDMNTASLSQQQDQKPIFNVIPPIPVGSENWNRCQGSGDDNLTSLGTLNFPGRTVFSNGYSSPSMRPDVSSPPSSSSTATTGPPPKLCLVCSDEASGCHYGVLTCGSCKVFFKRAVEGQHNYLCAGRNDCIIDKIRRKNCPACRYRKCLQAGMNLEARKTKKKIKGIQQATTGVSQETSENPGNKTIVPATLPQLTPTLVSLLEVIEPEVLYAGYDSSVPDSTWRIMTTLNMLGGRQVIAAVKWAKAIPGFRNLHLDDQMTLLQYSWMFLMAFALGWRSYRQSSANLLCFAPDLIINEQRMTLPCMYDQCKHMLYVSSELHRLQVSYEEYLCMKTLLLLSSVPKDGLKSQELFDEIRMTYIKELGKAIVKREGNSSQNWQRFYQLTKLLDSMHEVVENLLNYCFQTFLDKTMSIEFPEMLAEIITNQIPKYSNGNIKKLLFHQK
Lysosomal acid glucosylceramidase (Homo sapiens), sequence (P04062 whole entry, looked up): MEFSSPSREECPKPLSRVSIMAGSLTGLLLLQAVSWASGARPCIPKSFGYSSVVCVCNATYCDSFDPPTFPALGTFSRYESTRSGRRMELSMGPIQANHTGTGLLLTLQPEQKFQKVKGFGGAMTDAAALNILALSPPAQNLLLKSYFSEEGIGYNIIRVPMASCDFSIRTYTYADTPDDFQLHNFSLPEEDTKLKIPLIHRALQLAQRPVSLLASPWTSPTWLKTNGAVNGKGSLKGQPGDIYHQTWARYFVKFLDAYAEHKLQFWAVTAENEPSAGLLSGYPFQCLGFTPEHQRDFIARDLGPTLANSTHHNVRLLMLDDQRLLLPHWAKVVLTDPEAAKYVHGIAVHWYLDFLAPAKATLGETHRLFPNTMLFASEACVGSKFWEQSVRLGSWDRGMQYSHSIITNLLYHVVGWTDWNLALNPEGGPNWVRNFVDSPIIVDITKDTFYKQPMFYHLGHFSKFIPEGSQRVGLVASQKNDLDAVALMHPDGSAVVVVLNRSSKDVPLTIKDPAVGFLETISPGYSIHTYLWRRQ
Cytochrome P450 3A4 (Homo sapiens), sequence (P08684 whole entry, looked up): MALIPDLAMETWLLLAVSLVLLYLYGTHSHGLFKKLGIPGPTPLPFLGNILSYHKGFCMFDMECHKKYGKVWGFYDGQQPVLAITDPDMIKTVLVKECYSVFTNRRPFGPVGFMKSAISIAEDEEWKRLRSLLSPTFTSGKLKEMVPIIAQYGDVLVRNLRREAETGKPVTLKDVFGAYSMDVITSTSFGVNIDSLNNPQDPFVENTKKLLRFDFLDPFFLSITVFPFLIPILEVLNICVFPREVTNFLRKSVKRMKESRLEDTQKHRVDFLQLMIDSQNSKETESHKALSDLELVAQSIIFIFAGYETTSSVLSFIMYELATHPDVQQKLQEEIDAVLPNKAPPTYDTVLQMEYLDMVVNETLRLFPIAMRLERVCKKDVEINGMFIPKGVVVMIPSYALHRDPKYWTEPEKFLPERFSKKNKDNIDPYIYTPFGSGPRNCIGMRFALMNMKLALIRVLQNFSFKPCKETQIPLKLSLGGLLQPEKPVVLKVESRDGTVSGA
Dual specificity protein kinase CLK4 (Homo sapiens), sequence (Q9HAZ1 whole entry, looked up): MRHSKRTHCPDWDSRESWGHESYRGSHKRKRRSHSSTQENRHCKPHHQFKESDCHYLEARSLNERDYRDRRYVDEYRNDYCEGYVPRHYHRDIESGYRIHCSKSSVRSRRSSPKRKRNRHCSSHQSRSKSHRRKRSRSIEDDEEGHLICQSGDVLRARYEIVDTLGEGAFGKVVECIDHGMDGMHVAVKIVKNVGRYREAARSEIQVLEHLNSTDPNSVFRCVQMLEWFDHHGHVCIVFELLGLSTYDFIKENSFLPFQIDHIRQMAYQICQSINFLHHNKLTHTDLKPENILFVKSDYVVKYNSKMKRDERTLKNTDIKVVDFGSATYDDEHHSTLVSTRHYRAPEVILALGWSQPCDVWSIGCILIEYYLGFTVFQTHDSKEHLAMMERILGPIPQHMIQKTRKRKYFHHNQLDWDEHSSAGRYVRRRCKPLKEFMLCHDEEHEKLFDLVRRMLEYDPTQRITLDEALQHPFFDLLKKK
Cytochrome P450 1A2 (Homo sapiens), sequence (P05177 whole entry, looked up): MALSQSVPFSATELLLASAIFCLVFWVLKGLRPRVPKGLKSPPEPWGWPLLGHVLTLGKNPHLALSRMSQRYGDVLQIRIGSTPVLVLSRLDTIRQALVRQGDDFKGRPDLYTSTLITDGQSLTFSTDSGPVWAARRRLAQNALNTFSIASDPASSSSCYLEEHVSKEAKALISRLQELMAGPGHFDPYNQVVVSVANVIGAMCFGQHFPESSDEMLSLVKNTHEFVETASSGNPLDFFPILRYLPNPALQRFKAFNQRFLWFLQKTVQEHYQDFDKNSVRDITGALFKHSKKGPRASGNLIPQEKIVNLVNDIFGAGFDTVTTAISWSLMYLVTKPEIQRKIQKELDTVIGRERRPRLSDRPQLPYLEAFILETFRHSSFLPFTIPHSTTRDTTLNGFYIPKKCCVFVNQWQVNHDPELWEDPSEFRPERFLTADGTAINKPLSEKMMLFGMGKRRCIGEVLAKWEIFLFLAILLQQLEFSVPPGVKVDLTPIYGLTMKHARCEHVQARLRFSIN
3',5'-cyclic-AMP phosphodiesterase 4B (Homo sapiens), sequence (Q07343 whole entry, looked up): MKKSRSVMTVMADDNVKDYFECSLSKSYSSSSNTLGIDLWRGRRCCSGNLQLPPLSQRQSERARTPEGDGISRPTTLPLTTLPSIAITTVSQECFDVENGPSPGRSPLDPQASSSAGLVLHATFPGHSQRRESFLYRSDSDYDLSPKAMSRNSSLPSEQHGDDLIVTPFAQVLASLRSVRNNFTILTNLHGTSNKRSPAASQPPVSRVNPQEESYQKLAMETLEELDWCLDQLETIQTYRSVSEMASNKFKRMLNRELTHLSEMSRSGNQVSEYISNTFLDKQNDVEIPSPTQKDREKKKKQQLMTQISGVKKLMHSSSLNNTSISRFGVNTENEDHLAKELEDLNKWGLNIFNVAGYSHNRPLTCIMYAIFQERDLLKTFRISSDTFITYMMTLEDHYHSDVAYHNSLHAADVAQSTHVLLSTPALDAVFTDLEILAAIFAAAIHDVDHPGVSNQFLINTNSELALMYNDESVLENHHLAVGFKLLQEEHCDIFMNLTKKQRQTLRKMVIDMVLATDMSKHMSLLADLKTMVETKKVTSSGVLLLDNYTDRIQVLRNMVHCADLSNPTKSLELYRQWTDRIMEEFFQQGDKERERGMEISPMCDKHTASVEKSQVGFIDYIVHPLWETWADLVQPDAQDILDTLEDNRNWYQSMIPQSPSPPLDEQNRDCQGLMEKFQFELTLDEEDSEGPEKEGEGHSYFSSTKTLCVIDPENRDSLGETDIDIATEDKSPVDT

CS(=O)(=O)Nc1cccc(-c2nc(NC3CC3)c3ccccc3n2)c1
22.8%: max response [8, 18]
inactive: activity change, negative = inhibition [1] -17.2% | activity change, negative = inhibition [2] 0.73% | activity, negative = inhibition [3] 4.92% | Potency [4] > 46 µM | Potency [5] > 46 µM | Potency [6] | Potency [7] | activity change, negative = inhibition [8] 3.51% | Potency [12]
19.9%: max response [8, 17]
active: Potency [9] 7.94 µM | Potency [10] 10 µM | Potency [11] 12.6 µM

Cc1ccccc1-c1ccc2ncnc(N3CCNCC3)c2c1
inactive: Potency [13] > 11.4 µM | activity change, negative = inhibition [2] -1.24% | activity, negative = inhibition [3] 9.45% | Potency [4] > 46 µM | Potency [5] > 46 µM | Potency [6] | Potency [7] | Potency [15] | activity change, negative = inhibition [8] 6.61% | Potency [12]
active: Potency [14] 3.16 µM | Potency [9] 20 µM | Potency [10] 31.6 µM
8.2%: max response [8, 18]
4.98%: max response [8, 17]

COc1ccc(CNc2ccnc(-c3ccccc3CN(C)C)n2)c(OC)c1
inactive: activity change, negative = inhibition [1] 5.22% | activity change, negative = inhibition [2] -25.3% | activity, negative = inhibition [3] 9.04% | Potency [4] > 46 µM | Potency [5] > 46 µM | Potency [6] | Potency [15] | activity change, negative = inhibition [8] 3.1% | Potency [9] | Potency [10] | Potency [11] | Potency [12]
active: Potency [14] 15.8 µM | Potency [16] 5.01 µM
28.6%: max response [8, 18]
26.9%: max response [8, 17]

COc1ccccc1-c1cncnc1N1CCN(C)CC1
active: Potency [16] 2.51 µM
29.7%: max response [8, 18]
inactive: Potency [13] > 11.4 µM | activity change, negative = inhibition [1] 3.96% | activity change, negative = inhibition [2] -14.4% | activity, negative = inhibition [3] 4.86% | Potency [4] > 46 µM | Potency [5] > 46 µM | Potency [6] | Potency [7] | Potency [15] | activity change, negative = inhibition [8] 3.21% | Potency [9] | Potency [11] | Potency [12]
28%: max response [8, 17]

COc1ccc(-n2c(=O)c(-c3ccc(F)cc3)nc3cnc(N4CCNCC4)nc32)cc1
12.6%: max response [8, 18]
inactive: Potency [13] > 11.4 µM | activity change, negative = inhibition [1] -1.98% | activity change, negative = inhibition [2] 27.8% | activity, negative = inhibition [3] 9.23% | Potency [4] > 9.22 µM | Potency [5] > 46 µM | Potency [6] | Potency [7] | activity change, negative = inhibition [8] 0.369% | Potency [9] | Potency [10] | Potency [12]
11.2%: max response [8, 17]

CN1CCN(c2ncc3nc(CCc4ccccc4)c(=O)n(C)c3n2)CC1
inactive: Potency [13] > 11.4 µM | activity change, negative = inhibition [1] 14.9% | activity change, negative = inhibition [2] 1.74% | activity, negative = inhibition [3] -2.48% | Potency [4] > 9.22 µM | Potency [5] > 46 µM | Potency [6] | Potency [7] | Potency [16] | activity change, negative = inhibition [8] 3.14% | Potency [10] | Potency [11] | Potency [12]
18.8%: max response [8, 17]
18.3%: max response [8, 18]
active: Potency [14] 12.6 µM
